Experimental data: PubChem BioAssay (NCATS)
Inconclusive results are not listed. Calls of active or inactive are those of the source. Calls follow the shape of the dose curve; as a rule, active = well fitted curve in the direction sought with a large enough effect; inconclusive = small, poorly fitted or top-dose-only effect, or another doubt; inactive = no such curve, though single readings can be large; an effect the other way counts as inactive or inconclusive.

Experiments:
HaCat = assay: Cytotoxic Profiling of Annotated Libraries Using Quantitative High-Throughput Screening (AID 1296008); details: Five cell lines viability, CellTiter-Glo ATP luminescence, 48-72 h; max response: hits give low values; also: nearly all actives have a fitted effect of over 60% in size
In short: (§1)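 Cells exposed to compounds for 48 or 72 hr at 37 degrees Celsius. Viability read as ATP-coupled luminescence with CellTiter-Glo after 10 min at room temperature.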

KB-3-1 = assay: as above; details: Five cell lines viability, CellTiter-Glo ATP luminescence, 48-72 h; max response: hits give low values
In short: as §1

NIH3T3 = assay: as above; details: Five cell lines viability, CellTiter-Glo ATP luminescence, 48-72 h; max response: hits give low values
In short: as §1

C33A = assay: Primary qHTS to identify gynecologic anti-cancer compounds using libraries of approved drugs and bioactive compounds (AID 1345084); details: Gynecologic cancer cell panel viability, ATPlite luminescence, 48 h; series mostly up to 57.5 µM; also: nearly all actives have a fitted effect of over 55% in size
In short: (§2)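 48 h compound exposure at 37 C, 5% CO2; five-point qHTS. ATPlite luminescence readout of cell ATP.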

CAOV3 = assay: as above; details: Gynecologic cancer cell panel viability, ATPlite luminescence, 48 h; series mostly up to 57.5 µM
In short: as §2

CASKI = assay: as above; details: Gynecologic cancer cell panel viability, ATPlite luminescence, 48 h; series mostly up to 57.5 µM
In short: as §2

Es-2 = assay: as above; details: Gynecologic cancer cell panel viability, ATPlite luminescence, 48 h; series mostly up to 57.5 µM
In short: as §2

HeLa = assay: as above; details: Gynecologic cancer cell panel viability, ATPlite luminescence, 48 h; series mostly up to 57.5 µM
In short: as §2

Hek293T = assay: as above; details: Gynecologic cancer cell panel viability, ATPlite luminescence, 48 h, control line for the selectivity index; series mostly up to 57.5 µM
In short: as §2

OV90 = assay: as above; details: Gynecologic cancer cell panel viability, ATPlite luminescence, 48 h; series mostly up to 57.5 µM
In short: as §2

JEG-3 = assay: as above; details: Gynecologic cancer cell panel viability, ATPlite luminescence, 48 h; series mostly up to 57.5 µM
In short: as §2
% is scaled to controls: 0 for no effect and ±100 for the full control effect; potency is read from the fitted curve at half-maximal effect.

CC(Cc1cc2c(c(C(N)=O)c1)N(CCCO)CC2)NCCOc1ccccc1OCC(F)(F)F (stereo not drawn)
inactive: max response (HaCat) 2.13% | max response (KB-3-1) -19.6% | max response (NIH3T3) 2.09% | Potency (C33A) | Potency (CAOV3) | Potency (CASKI) | Potency (Es-2) | Potency (HeLa) | Potency (Hek293T) | Potency (OV90)

Cc1c(F)cc(C(=O)NC2CC2)cc1-c1c(F)cn2c(C(C)(C)C)nnc2c1F
inactive: max response (HaCat) -0.453% | max response (KB-3-1) -2.87% | max response (NIH3T3) -8.04% | Potency (C33A) | Potency (CAOV3) | Potency (Es-2) | Potency (HeLa) | Potency (Hek293T) | Potency (JEG-3) | Potency (OV90)

C=C(F)c1sc(CNCCCNc2cc(=O)c3ccccc3[nH]2)c(C)c1Br
active: Potency (KB-3-1) 16400 nM
inactive: max response (HaCat) -0.153% | max response (NIH3T3) -1.77% | Potency (C33A) | Potency (CAOV3) | Potency (CASKI) | Potency (Es-2) | Potency (HeLa) | Potency (Hek293T) | Potency (JEG-3) | Potency (OV90)

CC(=O)N1CCN(Cc2ccc([C@H](C)Nc3nccc(N4C(=O)OC[C@@H]4C(C)C)n3)cc2)CC1
inactive: max response (HaCat) -0.103% | max response (KB-3-1) 2.58% | max response (NIH3T3) -9.86% | Potency (C33A) | Potency (CAOV3) | Potency (CASKI) | Potency (Es-2) | Potency (HeLa) | Potency (Hek293T) | Potency (OV90)

COc1ccc(C(O)C(C)OC2OC(CO)C(O)C(O)C2O)cc1 (stereo not drawn)
inactive: max response (HaCat) 1.16% | outcome (KB-3-1) | max response (NIH3T3) -2.23% | Potency (C33A) | Potency (CAOV3) | Potency (CASKI) | Potency (Es-2) | Potency (HeLa) | Potency (Hek293T) | Potency (JEG-3) | Potency (OV90)

CC1=CC2C(CC1OC1OC(CO)C(O)C(O)C1O)C(C)CC(=O)C2C(C)C (stereo not drawn)
inactive: max response (HaCat) -4.3% | outcome (KB-3-1) | max response (NIH3T3) 1.5% | Potency (C33A) | Potency (CAOV3) | Potency (Es-2) | Potency (HeLa) | Potency (Hek293T) | Potency (JEG-3) | Potency (OV90)

O=C(/C=C\n1cnc(-c2cc(C(F)(F)F)cc(C(F)(F)F)c2)n1)N1CC(F)(F)C1
inactive: max response (HaCat) -18.4% | Potency (C33A) | Potency (OV90)
active: Potency (KB-3-1) 7310 nM | Potency (NIH3T3) 1840 nM | Potency (CAOV3) 2820 nM | Potency (Es-2) 3160 nM | Potency (HeLa) 17800 nM | Potency (Hek293T) 1580 nM

CC1OC(OC2C(OC3C(O[C@H]4CC[C@@]5(C)C(CC[C@]6(C)C5C(=O)C=C5C7CC(C)(C)CC(O)[C@]7(C)CC[C@]56C)C4(C)C)OC(C(=O)O)C(O)C3O)OCC(O)C2O)C(O)C(O)C1O (stereo partly drawn)
inactive: max response (HaCat) -1.72% | max response (KB-3-1) -2.68% | max response (NIH3T3) -3.29% | activity change, negative = cytotoxicity (C33A) -11.1% [at 11.6 µM] | activity change, negative = cytotoxicity (CAOV3) -11.1% [at 11.6 µM] | activity change, negative = cytotoxicity (CASKI) -7.33% [at 11.6 µM] | activity change, negative = cytotoxicity (Es-2) -2.72% [at 11.6 µM] | activity change, negative = cytotoxicity (HeLa) 6.46% [at 11.6 µM] | activity change, negative = cytotoxicity (Hek293T) -13.7% [at 11.6 µM] | activity change, negative = cytotoxicity (JEG-3) -7.16% [at 11.6 µM] | activity change, negative = cytotoxicity (OV90) -4.31% [at 11.6 µM]

COc1cc(O)cc(C)c1C(=O)O[C@H]1[C@@H](OC(C)=O)[C@H](n2ccc(=O)[nH]c2=O)O[C@@H]1CO
inactive: max response (HaCat) -17.4% | max response (KB-3-1) 7.29% | max response (NIH3T3) 0.716% | Potency (C33A) | Potency (CAOV3) | Potency (CASKI) | Potency (Es-2) | Potency (HeLa) | Potency (JEG-3) | Potency (OV90)

COc1ccc(/C=C/C(=O)O[C@H]2[C@H](O[C@H]3[C@@H]4C=CO[C@@H](O[C@@H]5O[C@H](CO)[C@@H](O)[C@H](O)[C@H]5O)[C@@H]4[C@@]4(CO)O[C@@H]34)O[C@@H](C)[C@H](O)[C@H]2OC(C)=O)cc1
inactive: max response (HaCat) 2.92% | max response (KB-3-1) 4.98% | max response (NIH3T3) -16.4% | Potency (C33A) | Potency (CAOV3) | Potency (CASKI) | Potency (Es-2) | Potency (HeLa) | Potency (Hek293T) | Potency (JEG-3) | Potency (OV90)

OC[C@H]1O[C@@H](OCCc2ccc(O)cc2)[C@H](O[C@@H]2OC[C@](O)(CO)[C@H]2O)[C@@H](O)[C@@H]1O
inactive: max response (HaCat) 1.3% | max response (KB-3-1) 8.69% | max response (NIH3T3) -3.47% | Potency (C33A) | Potency (CAOV3) | Potency (CASKI) | Potency (Es-2) | Potency (HeLa) | Potency (Hek293T) | Potency (JEG-3) | Potency (OV90)

COc1ccc2c(OC)c3ccoc3nc2c1OC
inactive: max response (HaCat) -7.51% | max response (KB-3-1) 4.27% | max response (NIH3T3) -9.34% | Potency (C33A) | Potency (CAOV3) | Potency (CASKI) | Potency (Es-2) | Potency (Hek293T) | Potency (JEG-3) | Potency (OV90)

O=C(NOCC(O)CO)c1ccc(F)c(F)c1Nc1ccc(I)cc1F (stereo not drawn)
inactive: max response (HaCat) -79.3% | outcome (KB-3-1) | Potency (C33A) | Potency (CAOV3) | Potency (CASKI) | Potency (HeLa) | Potency (Hek293T) | Potency (JEG-3)
active: Potency (NIH3T3) 1840 nM
